Measurements: PubChem BioAssay (Tox21)
Results filed as inconclusive are left out. The source made the active and inactive calls. Unless noted, calls come from the whole dose curve; as a rule, active = well fitted curve in the direction sought with a large enough effect in the repeat runs; inconclusive = weak or mixed curves; inactive = no such curve, though single readings can be large; an effect the other way counts as inactive or inconclusive.

What was measured:
[1] = qHTS assay to identify small molecule antagonists of the TGF-beta/Smad signaling pathway - cell viability counter screen (AID 1346824); note: nearly all actives have a fitted effect of over 50% in size
Summary of the method: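 SBE-bla HEK 293T cells were plated overnight at 37 C, then given compounds in DMSO plus TGF-beta1 (added as 0.25 ng/mL solution) for 5 hr. After the bla read, CellTiter-Glo was added to the same wells and luminescence read after 30 min at room temperature.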

[2] = qHTS assay to identify small molecule agonists of the TGF-beta/Smad signaling pathway - cell viability counter screen (AID 1346829); note: top concentration of the series differs between compounds; nearly all actives have a fitted effect of over 45% in size
Summary of the method: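 Here the cytotoxicity of library compounds is measured in SBE-bla HEK 293T cells treated for 5 hr, using CellTiter-Glo added to wells already read for the beta-lactamase reporter.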

[3] = qHTS assay to identify small molecule agonists of the TGF-beta/Smad signaling pathway (AID 1346859; active = well fitted activation curve with a large enough effect in the signal ratio in the repeat runs, not every such curve was filed as active; the % refers to the signal ratio; note: series mostly up to about 77 µM)
Summary of the method: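 Reporter line: HEK 293T with stably integrated SBE-controlled beta-lactamase. Compound exposure lasts 5 hr at 37 C and 5% CO2; substrate loading follows for 2 hr at room temperature, with emission read at 460 and 530 nm.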

[4] = molecular target: Thyrotropin-releasing hormone receptor (Homo sapiens) (UniProt P34981); assay: qHTS assay to identify small molecule antagonists of the thyrotropin-releasing hormone receptor (TRHR) signaling pathway (AID 1346877; active = well fitted inhibition curve with a large enough effect in the repeat runs, not every such curve was filed as active; note: series mostly up to about 51 µM)
Summary of the method: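 Overnight-plated (18 h, 37 °C) HEK293 cells expressing TRHR were dye-loaded 2 h, treated with compound, then stimulated with TRH at 1 nM final. Fluorescence intensity was captured every second for 3 min.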

[5] = molecular target: Thyrotropin-releasing hormone receptor (Homo sapiens) (UniProt P34981); assay: qHTS assay to identify small molecule agonists of the thyrotropin-releasing hormone receptor (TRHR) signaling pathway (AID 1346891; calls by dose curve;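 note: HEK293 cells expressing TRHR with calcium dye readout; series mostly up to about 58 µM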)
Summary of the method: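 Cells: TRHR-Hek293, seeded and incubated 18 h. Dye loading: 2 h at 37 °C. Compound added from DMSO stock by pin tool. Read-out: kinetic calcium fluorescence over 3 min.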

[6] = Human pregnane X receptor (PXR) small molecule agonists, qHTS cell viability counter screen (AID 1346977); note: nearly all actives have a fitted effect of over 50% in size
Summary of the method: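 Cytotoxicity counter screen run in the same wells as the PXR luciferase assay, using PXR-Luc HepG2 cells in charcoal-stripped serum medium. Viability: CellTiter-Fluor fluorescence after 24hr compound treatment.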

[7] = Caspase-3/7 induction in HepG2 cells by small molecules, qHTS assay (AID 1346978); note: nearly all actives have a fitted effect of over 15% in size
Summary of the method: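 Wild-type HepG2 cells (2,000/well) were settled 5 h at 37 C, 5% CO2, then exposed to compounds in DMSO for 17 h. Caspase-3/7 activity was read by luminescence 30 min after adding Caspase-Glo 3/7 reagent at room temperature.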

[8] = Caspase-3/7 induction in CHO-K1 cells by small molecules, qHTS cell viability counter screen (AID 1346979); note: nearly all actives have a fitted effect of over 35% in size
Summary of the method: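 Cytotoxicity counter screen run in parallel with the caspase-3/7 assay: CHO-K1 cells, 16hr compound treatment at 37C, then CellTiter-Fluor for 1hr before fluorescence reading.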

[9] = Caspase-3/7 induction in CHO-K1 cells by small molecules, qHTS assay (AID 1346980); note: nearly all actives have a fitted effect of over 15% in size
Summary of the method: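 Wild-type cells were seeded at 1,500 per well and settled 5 hr at 37 C, 5% CO2, then exposed to DMSO-dissolved compounds for 17 hr. Caspase-Glo 3/7 reagent was added, and luminescence was read after 30min at room temperature.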

[10] = molecular target: Nuclear receptor subfamily 1 group I member 2 (Homo sapiens) (UniProt O75469); assay: Human pregnane X receptor (PXR) small molecule agonists, qHTS assay (AID 1346982); note: nearly all actives have a fitted effect of over 35% in size; note: potency is the fitted concentration of half-maximal effect
Summary of the method: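 Stable HepG2 line reporting PXR-mediated CYP3A4 expression via luciferase. Treatment: 24 hr with compounds in DMSO at 37 C. Detection: ONE-Glo luminescence.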

[11] = molecular target: Voltage-gated inwardly rectifying potassium channel KCNH2 (Homo sapiens) (UniProt Q12809); assay: Human Ether-a-go-go-Related Gene (hERG) channel small molecule antagonists: fluorescence cell-based qHTS assay (AID 1671200);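 note: hERG-expressing U2OS cells given a thallium stimulus after FluxOR II dye loading; series mostly up to about 77 µM; nearly all actives have a fitted effect of over 50% in size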
Summary of the method: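 Fluorescence at 540 nm emission (480 nm excitation) was recorded kinetically for 2 min at 1-second intervals once the thallium-containing stimulus reached cells previously loaded with FluxOR II dye.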

[12] = Caspase-3/7 induction in HepG2 cells by small molecules, qHTS cell viability counter screen (AID 1346981); note: series mostly up to about 92 µM; nearly all actives have a fitted effect of over 30% in size
Summary of the method: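 Treatment of HepG2 cells with DMSO-delivered compounds ran 16 hr at 37 C following a 5-hr pre-incubation of 2,000 cells/well. CellTiter-Fluor fluorescence, read after 1 hr, served as the viability measure in a qHTS format.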

[13] = molecular target: Cytochrome P450 2D6 (Homo sapiens) (UniProt P10635); assay: Cytochrome P450 Family 2 Subfamily D Member 6 (CYP2D6) small molecule antagonists: luciferase reporter qHTS assay (AID 1671196); note: series mostly up to about 120 µM; nearly all actives have a fitted effect of over 50% in size
Summary of the method: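 Chemicals tested for interference with CYP2D6 activity; proluciferin substrate, NADPH regeneration, 1 h at room temperature, luminescent detection.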

[14] = molecular target: Cytochrome P450 2C19 (Homo sapiens) (UniProt P33261); assay: Cytochrome P450 Family 2 Subfamily C Member 19 (CYP2C19) small molecule antagonists: luciferase reporter qHTS assay (AID 1671197); note: nearly all actives have a fitted effect of over 65% in size; note: potency is the fitted concentration of half-maximal effect
Summary of the method: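 Light output is proportional to CYP2C19 activity: proluciferin substrate is converted to luciferin, then detected by a luciferin detection reagent that also stops the 1 h, 37C NADPH-driven reaction. Ketoconazole serves as positive control.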

[15] = molecular target: Cytochrome P450 2C9 (Homo sapiens) (UniProt P11712); assay: Cytochrome P450 Family 2 Subfamily C Member 9 (CYP2C9) small molecule antagonists: luciferase reporter qHTS assay (AID 1671198); note: nearly all actives have a fitted effect of over 50% in size; note: potency is the fitted concentration of half-maximal effect
Summary of the method: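 CYP2C9 activity was measured with a P450-Glo proluciferin substrate. Enzyme–substrate mix was held with compound for 10 min at room temperature, then NADPH regeneration solution was added for 1 h at 37C. Luciferin product was read as luminescence.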

[16] = molecular target: Cytochrome P450 1A2 (Homo sapiens) (UniProt P05177); assay: Cytochrome P450 Family 1 Subfamily A Member 2 (CYP1A2) small molecule antagonists: luciferase reporter qHTS assay (AID 1671199); note: nearly all actives have a fitted effect of over 50% in size; note: potency is the fitted concentration of half-maximal effect
Summary of the method: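 Read-out is luminescence from luciferin detection reagent (20 min) proportional to CYP1A2 activity; compounds in DMSO preincubated 10 min with enzyme and proluciferin substrate, then NADPH regeneration solution, 1 h, room temperature.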

[17] = molecular target: Cytochrome P450 3A4 (Homo sapiens) (UniProt P08684); assay: Cytochrome P450 Family 3 Subfamily A Member 4 (CYP3A4) small molecule antagonists: luciferase reporter qHTS assay (AID 1671201)
Summary of the method: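 qHTS, 1536-well. CYP3A4 + proluciferin substrate, cpd 10 min RT → NADPH regen 1 h RT → detection reagent 20 min → luminescence (RLU). Ketoconazole positive control.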

[18] = molecular target: Nuclear receptor subfamily 1 group I member 2 (Rattus norvegicus) (UniProt Q9R1A7); assay: Rat pregnane X receptor (rPXR) activation by small molecules, qHTS assay (AID 1346983); conditions: rPXR luciferase reporter cells, One-Glo luminescence, 24 h; max activation: active compounds read high; note: nearly all actives have a fitted effect of over 20% in size
Summary of the method: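 Cell-based rPXR luciferase reporter assay, 2,000 cells per well, rested 5hr at 37 C before compound addition in DMSO, then 24 hr at 37 C. One-Glo reagent was added and luminescence read after 30 min at room temperature.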

[19] = molecular target: Nuclear receptor subfamily 1 group I member 2 (Homo sapiens) (UniProt O75469); assay: CYP3A4 induction through human pregnane X receptor (PXR) by small molecules, qHTS assay (AID 1346984); note: nearly all actives have a fitted effect of over 40% in size
Summary of the method: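 After 24 h at 37C with compound, DPX-2 cells (HepG2, co-transfected PXR response element and CYP3A4 promoter-luciferase) got 3uM final P450-Glo Luciferin-IPA for 3 h; One-Glo luminescence followed.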

[20] = molecular target: Nuclear receptor subfamily 1 group I member 2 (Homo sapiens) (UniProt O75469); assay: Human pregnane X receptor (PXR) activation by small molecules, qHTS assay (AID 1346985); note: nearly all actives have a fitted effect of over 40% in size
Summary of the method: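 DPX-2 cells (HepG2 co-transfected with a PXR response element and a CYP3A4-promoter luciferase construct) were seeded at 2,000 per well, rested 5 hr at 37C, then exposed to DMSO-dissolved compounds for 24 hr. Activation was read as luciferase luminescence.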
% is set by controls: 0 for no effect and ±100 for the full control effect.

Cytochrome P450 2C19 (Homo sapiens), sequence (P33261 whole entry, looked up): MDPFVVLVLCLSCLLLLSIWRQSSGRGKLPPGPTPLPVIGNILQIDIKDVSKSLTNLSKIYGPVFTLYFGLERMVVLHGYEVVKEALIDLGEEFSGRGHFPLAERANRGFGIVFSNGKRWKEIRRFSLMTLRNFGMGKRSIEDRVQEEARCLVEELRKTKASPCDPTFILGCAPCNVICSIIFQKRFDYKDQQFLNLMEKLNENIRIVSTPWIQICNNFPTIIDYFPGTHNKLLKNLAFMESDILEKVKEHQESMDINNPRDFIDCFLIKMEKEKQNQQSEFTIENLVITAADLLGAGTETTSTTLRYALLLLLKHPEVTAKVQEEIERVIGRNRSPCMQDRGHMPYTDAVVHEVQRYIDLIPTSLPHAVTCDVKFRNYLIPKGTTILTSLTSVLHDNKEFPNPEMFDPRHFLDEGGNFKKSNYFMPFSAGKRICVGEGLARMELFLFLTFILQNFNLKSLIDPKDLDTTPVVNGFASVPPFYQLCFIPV
Cytochrome P450 2C9 (Homo sapiens), sequence (P11712 whole entry, looked up): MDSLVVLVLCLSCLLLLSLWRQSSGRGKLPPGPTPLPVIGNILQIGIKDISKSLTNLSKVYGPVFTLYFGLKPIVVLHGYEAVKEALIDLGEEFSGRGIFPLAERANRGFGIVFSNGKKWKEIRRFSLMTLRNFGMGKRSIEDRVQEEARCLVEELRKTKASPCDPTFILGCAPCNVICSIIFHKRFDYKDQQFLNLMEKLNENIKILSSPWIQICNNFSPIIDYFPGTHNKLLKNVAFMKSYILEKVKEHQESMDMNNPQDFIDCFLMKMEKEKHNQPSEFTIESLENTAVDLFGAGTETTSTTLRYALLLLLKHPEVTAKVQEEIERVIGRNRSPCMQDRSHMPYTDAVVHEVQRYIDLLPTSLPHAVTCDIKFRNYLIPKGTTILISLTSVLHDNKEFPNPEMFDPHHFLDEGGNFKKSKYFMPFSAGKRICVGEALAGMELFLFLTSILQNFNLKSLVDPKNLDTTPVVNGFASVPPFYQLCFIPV
Cytochrome P450 3A4 (Homo sapiens), sequence (P08684 whole entry, looked up): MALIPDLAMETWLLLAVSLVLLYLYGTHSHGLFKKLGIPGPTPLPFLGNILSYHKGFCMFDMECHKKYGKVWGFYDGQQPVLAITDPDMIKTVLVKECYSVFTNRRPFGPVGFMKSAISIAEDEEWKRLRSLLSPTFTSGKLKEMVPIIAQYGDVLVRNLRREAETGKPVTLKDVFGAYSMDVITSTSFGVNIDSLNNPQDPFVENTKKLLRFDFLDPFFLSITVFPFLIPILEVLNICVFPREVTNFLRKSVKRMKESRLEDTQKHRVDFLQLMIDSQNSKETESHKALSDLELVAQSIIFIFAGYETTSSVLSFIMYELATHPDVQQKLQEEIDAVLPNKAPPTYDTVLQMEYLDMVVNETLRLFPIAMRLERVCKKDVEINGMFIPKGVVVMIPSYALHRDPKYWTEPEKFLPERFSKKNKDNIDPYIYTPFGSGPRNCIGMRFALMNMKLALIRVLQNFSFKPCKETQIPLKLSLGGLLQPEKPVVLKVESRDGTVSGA
Cytochrome P450 2D6 (Homo sapiens), sequence (P10635 whole entry, looked up): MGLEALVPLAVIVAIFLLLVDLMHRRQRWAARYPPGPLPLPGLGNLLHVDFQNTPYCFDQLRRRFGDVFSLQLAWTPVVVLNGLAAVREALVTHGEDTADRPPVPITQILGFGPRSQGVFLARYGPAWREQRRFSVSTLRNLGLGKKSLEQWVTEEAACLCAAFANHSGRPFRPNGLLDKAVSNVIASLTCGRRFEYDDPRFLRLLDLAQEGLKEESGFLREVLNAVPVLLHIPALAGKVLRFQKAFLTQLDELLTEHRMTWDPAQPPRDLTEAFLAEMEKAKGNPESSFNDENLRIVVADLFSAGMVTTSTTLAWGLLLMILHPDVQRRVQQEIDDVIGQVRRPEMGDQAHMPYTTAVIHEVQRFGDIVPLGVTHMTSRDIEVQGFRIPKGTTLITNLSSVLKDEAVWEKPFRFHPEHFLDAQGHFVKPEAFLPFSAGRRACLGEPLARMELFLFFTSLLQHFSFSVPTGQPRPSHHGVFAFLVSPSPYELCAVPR
Cytochrome P450 1A2 (Homo sapiens), sequence (P05177 whole entry, looked up): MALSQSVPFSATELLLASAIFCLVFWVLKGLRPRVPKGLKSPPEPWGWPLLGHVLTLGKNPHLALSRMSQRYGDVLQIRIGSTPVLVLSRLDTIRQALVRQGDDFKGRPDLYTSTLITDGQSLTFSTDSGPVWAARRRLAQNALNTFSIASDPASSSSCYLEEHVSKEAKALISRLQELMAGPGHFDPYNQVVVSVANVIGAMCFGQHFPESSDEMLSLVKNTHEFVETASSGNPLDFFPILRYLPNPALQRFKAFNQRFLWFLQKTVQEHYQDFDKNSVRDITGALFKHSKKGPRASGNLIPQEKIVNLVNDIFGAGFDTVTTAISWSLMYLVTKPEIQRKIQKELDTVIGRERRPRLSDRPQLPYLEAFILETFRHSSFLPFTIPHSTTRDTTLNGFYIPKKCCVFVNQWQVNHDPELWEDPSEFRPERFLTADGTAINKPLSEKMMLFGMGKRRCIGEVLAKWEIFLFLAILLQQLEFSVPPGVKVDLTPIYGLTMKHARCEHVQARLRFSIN
Voltage-gated inwardly rectifying potassium channel KCNH2 (Homo sapiens), sequence (Q12809 whole entry, looked up): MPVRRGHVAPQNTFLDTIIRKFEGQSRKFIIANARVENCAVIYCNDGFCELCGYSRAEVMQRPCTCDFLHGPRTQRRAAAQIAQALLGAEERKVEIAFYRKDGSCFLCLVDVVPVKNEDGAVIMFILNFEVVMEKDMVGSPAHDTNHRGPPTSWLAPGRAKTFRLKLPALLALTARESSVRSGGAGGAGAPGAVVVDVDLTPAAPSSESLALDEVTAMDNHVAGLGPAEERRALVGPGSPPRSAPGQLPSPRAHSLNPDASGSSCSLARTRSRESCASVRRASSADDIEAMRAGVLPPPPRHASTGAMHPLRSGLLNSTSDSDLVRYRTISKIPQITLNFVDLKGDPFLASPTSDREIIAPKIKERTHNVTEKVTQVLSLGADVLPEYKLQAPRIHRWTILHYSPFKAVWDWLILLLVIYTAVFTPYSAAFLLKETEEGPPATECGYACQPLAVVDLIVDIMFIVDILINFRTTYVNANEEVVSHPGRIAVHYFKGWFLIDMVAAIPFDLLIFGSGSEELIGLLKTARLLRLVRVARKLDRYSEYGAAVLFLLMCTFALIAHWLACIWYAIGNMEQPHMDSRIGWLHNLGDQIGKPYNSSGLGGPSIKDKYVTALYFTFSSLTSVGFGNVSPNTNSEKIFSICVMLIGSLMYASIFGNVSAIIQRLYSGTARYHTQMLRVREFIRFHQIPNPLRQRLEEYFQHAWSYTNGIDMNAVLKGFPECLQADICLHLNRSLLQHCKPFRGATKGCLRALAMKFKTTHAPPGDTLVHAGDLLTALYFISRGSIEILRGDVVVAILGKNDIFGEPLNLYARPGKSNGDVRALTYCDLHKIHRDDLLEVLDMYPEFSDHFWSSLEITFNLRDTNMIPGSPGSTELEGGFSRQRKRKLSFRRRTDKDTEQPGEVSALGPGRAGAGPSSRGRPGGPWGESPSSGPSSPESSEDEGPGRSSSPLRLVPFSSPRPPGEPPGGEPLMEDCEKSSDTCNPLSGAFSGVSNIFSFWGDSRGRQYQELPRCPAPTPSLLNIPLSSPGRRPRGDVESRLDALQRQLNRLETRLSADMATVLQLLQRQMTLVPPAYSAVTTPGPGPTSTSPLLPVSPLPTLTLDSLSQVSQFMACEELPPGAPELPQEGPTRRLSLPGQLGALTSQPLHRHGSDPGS
Nuclear receptor subfamily 1 group I member 2 (Homo sapiens), sequence (O75469 whole entry, looked up): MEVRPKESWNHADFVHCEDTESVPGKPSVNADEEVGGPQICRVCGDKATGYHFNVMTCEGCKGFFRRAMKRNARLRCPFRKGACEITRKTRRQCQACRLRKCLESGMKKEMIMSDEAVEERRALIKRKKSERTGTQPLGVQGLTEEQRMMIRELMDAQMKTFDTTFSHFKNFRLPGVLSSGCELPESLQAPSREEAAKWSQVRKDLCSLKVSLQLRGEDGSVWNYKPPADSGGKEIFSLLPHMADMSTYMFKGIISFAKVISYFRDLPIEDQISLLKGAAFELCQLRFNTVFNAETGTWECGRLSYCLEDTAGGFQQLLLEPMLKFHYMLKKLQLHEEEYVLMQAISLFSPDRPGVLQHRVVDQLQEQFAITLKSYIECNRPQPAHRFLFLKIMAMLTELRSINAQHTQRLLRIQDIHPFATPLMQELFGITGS
Thyrotropin-releasing hormone receptor (Homo sapiens), sequence (P34981 whole entry, looked up): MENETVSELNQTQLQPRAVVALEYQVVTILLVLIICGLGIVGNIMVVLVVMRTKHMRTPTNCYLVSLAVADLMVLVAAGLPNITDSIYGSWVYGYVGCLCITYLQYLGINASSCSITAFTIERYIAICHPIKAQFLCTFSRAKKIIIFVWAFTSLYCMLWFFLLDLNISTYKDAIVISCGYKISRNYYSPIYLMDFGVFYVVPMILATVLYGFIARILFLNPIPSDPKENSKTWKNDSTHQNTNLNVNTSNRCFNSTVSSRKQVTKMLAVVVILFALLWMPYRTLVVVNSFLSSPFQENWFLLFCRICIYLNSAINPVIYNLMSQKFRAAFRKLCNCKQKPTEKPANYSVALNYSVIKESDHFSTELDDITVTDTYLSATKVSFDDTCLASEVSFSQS
Nuclear receptor subfamily 1 group I member 2 (Rattus norvegicus), sequence (Q9R1A7 whole entry, looked up): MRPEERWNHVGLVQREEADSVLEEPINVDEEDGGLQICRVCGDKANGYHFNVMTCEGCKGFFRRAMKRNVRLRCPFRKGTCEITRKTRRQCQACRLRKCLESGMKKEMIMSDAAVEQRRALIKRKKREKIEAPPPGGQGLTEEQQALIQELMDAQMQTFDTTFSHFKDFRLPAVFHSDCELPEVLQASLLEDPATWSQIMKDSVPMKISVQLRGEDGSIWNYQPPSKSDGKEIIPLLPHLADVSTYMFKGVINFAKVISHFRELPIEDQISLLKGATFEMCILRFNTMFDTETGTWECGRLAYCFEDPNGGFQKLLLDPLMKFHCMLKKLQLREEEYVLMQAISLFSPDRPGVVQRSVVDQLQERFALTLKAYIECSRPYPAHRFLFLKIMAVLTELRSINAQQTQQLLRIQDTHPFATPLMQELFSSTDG

CC1CCC(C(C)(C)S)C(=O)C1 (configuration not stated)
inactive: outcome [1] | outcome [2] | outcome [3] | outcome [4] | outcome [5] | Potency [6] | outcome [7] | Potency [8] | outcome [9] | Potency [11]
active: Potency [10] 61.1 µM

c1ccc(CNc2ncnc3nc[nH]c23)cc1
inactive: outcome [1] | outcome [2] | outcome [3] | outcome [4] | outcome [5] | outcome [7] | Potency [8] | outcome [9] | Potency [12] | Potency [11]

OCCCCCCCl
inactive: outcome [1] | outcome [2] | outcome [3] | outcome [4] | Potency [6] | outcome [7] | Potency [8] | outcome [9] | Potency [12] | Potency [13] | Potency [14] | Potency [15] | Potency [16] | Potency [11] | Potency [17]

Oc1ccccc1Cc1ccccc1O
inactive: outcome [1] | outcome [2] | outcome [3] | outcome [4] | outcome [5] | Potency [6] | outcome [7] | outcome [9] | Potency [12] | Potency [11]
active: Potency [10] 61.1 µM | Potency [14] 10 µM | Potency [15] 39.9 µM

CNCc1ccccc1
inactive: outcome [1] | outcome [2] | outcome [3] | outcome [4] | outcome [5] | Potency [6] | outcome [7] | outcome [9] | Potency [12] | Potency [10] | max activation [18] -0.758% | outcome [19] | Potency [20] | Potency [13] | Potency [16] | Potency [11] | Potency [17]

O=C1c2ccccc2-c2ccccc21
active: Potency [14] 57.9 µM | Potency [15] 65 µM | Potency [16] 0.58 µM
inactive: outcome [1] | outcome [2] | outcome [3] | outcome [4] | outcome [5] | Potency [6] | outcome [7] | outcome [9] | Potency [12] | Potency [10] | Potency [11] | Potency [17]

O=C(Oc1ccccc1C(=O)O)c1ccccc1O
inactive: outcome [1] | outcome [2] | outcome [3] | outcome [4] | Potency [6] | outcome [7] | outcome [9] | Potency [12] | Potency [10] | max activation [18] -2.38% | outcome [19] | Potency [20] | Potency [13] | Potency [11] | Potency [17]

O=CN1CCOCC1
active: Potency [16] 44.8 µM
inactive: outcome [1] | outcome [2] | outcome [3] | outcome [4] | outcome [5] | Potency [6] | outcome [7] | outcome [9] | Potency [12] | Potency [10] | Potency [13] | Potency [14] | Potency [15] | Potency [11] | Potency [17]
